Reference: PubChem BioAssay (Tox21)
Results filed as inconclusive are left out. Calls of active or inactive are those of the source. Unless noted, calls follow the shape of the full dose curve.

Legend:
[1] = qHTS assay to identify small molecule agonists of the vitamin D receptor (VDR) signaling pathway - cell viability counter screen (AID 743224; active = well fitted curve in the direction sought with a large enough effect in the repeat runs; an effect the other way counts as inactive or inconclusive; also: series mostly up to about 63 µM; % is scaled to controls: 0 for no effect and ±100 for the full control effect; nearly all actives have a fitted effect of over 50% in size)
Procedure, shortened: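 Luminescence from CellTiter-Glo, read after 30 min at room temperature, reports viability of VDR-bla cells treated with compounds for 16 h at 37C in the wells used for the beta-lactamase FRET read.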

[2] = qHTS assay to identify small molecule agonists of the NFkB signaling pathway (AID 1159509; active = well fitted curve in the direction sought with a large enough effect in the signal ratio in the repeat runs, not every such curve was filed as active; the % refers to the signal ratio; also: series mostly up to about 61 µM; % is scaled to controls: 0 for no effect and ±100 for the full control effect)
Procedure, shortened: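 ME-180 NFkB-bla, 2,000 cells/well, overnight plating; cpd pinned in DMSO, 5 h 37 C; B/G FRET substrate 1.5 h RT; ex 405, em 460/530 nm.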

[3] = qHTS assay to identify small molecule agonists of the NFkB signaling pathway - cell viability counter screen (AID 1159515); also: series mostly up to about 61 µM; % is scaled to controls: 0 for no effect and ±100 for the full control effect; nearly all actives have a fitted effect of over 55% in size
Procedure, shortened: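 Luminescence from CellTiter-Glo (30 min, room temperature) gives viability, measured in the same wells as the beta-lactamase reporter read. Cells were NFkB-bla ME-180, 2,000 per well, treated 5 hr with compounds.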

[4] = qHTS assay to identify small molecule agonists of the endoplasmic reticulum stress response signaling pathway (AID 1159516; active = well fitted activation curve with a large enough effect in the signal ratio in the repeat runs, not every such curve was filed as active; the % refers to the signal ratio; also: % is scaled to controls: 0 for no effect and ±100 for the full control effect)
Procedure, shortened: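 Read-out is beta-lactamase cleavage of a FRET substrate (405 nm excitation; 460 and 530 nm emissions) in ESRE-bla HeLa cells after a 5 hr compound exposure at 37 C. Substrate incubation ran 2 hr at room temperature.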

[5] = qHTS assay to identify small molecule agonists of the endoplasmic reticulum stress response signaling pathway - cell viability counter screen (AID 1159517);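 also: HeLa cells carrying an ER stress response element beta-lactamase reporter; series mostly up to about 61 µM; % is scaled to controls: 0 for no effect and ±100 for the full control effect; nearly all actives have a fitted effect of over 50% in size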
Procedure, shortened: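 CellTiter-Glo was added to wells already read for beta-lactamase FRET, and luminescence was recorded 30 min later. Cells: ESRE-bla HeLa, 1,500 per well, compound exposure 5 hr at 37 C.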

[6] = qHTS assay to identify small molecule antagonists of the retinoid-related orphan receptor gamma (ROR-gamma) signaling pathway - cell viability counter screen (AID 1159520; active = well fitted curve in the direction sought with a large enough effect in the repeat runs; an effect the other way counts as inactive or inconclusive; also: % is scaled to controls: 0 for no effect and ±100 for the full control effect; nearly all actives have a fitted effect of over 50% in size)
Procedure, shortened: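 Tet-on ROR gamma CHO cells (1,000/well) were plated 4 hr, given compounds in DMSO for 2 hr at 37 C, then induced with 1 uM final doxycycline for 16 hr. Viability was read as ATP by CellTiter-Glo luminescence after 30 min.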

[7] = biological target: Nuclear receptor ROR-gamma (Homo sapiens) (UniProt P51449); experiment: qHTS assay to identify small molecule antagonists of the retinoid-related orphan receptor gamma (ROR-gamma) signaling pathway (AID 1159521; active = well fitted curve in the direction sought with a large enough effect in the repeat runs; an effect the other way counts as inactive or inconclusive;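 also: CHO cells with doxycycline inducible ROR-gamma driving an RORE luciferase reporter; top concentration of the series differs between compounds; % is scaled to controls: 0 for no effect and ±100 for the full control effect; nearly all actives have a fitted effect of over 50% in size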)
Procedure, shortened: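 Decreased RORE-driven luciferase luminescence indicates antagonism. Tet-on RORγ CHO cells received compound, then 1 uM final doxycycline 2 h later; signal read after 16 h incubation.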

[8] = qHTS assay to identify small molecule agonists of the AP-1 signaling pathway - cell viability counter screen (AID 1159525); also: nearly all actives have a fitted effect of over 55% in size
Procedure, shortened: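 ME-180 AP-1-bla, 2500 cells/well, Opti-MEM + 0.5% dialyzed FBS; overnight 37 °C; cpd 15-pt titration, 5 h 37 °C; CellTiter-Glo 30 min RT; luminescence read; normalised to TOAB and DMSO controls.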

[9] = qHTS assay to identify small molecule agonists of the AP-1 signaling pathway (AID 1159526); also: % is scaled to controls: 0 for no effect and ±100 for the full control effect
[10] = qHTS assay to identify small molecule antagonists of the vitamin D receptor (VDR) signaling pathway - cell viability counter screen (AID 743225; active = well fitted curve in the direction sought with a large enough effect in the repeat runs; an effect the other way counts as inactive or inconclusive)
Procedure, shortened: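 Parallel cytotoxicity test: VDR-UAS-bla HEK 293T, 3 nM (final) 1-alpha,25-dihydroxyvitamin D3 with test compound, 16 h, 37C. Endpoint is CellTiter-Glo luminescence in the same wells.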

O=C(O)c1ccccc1OP(=O)(O)O
inactive: Potency [1] | outcome [2] | outcome [3] | outcome [4] | outcome [5] | outcome [6] | Potency [7] | Potency [8] | outcome [9]

N=C(N)c1ccc(OCCCOc2ccc(C(=N)N)cc2)cc1
inactive: Potency [1] | outcome [2] | outcome [3] | outcome [4] | outcome [5] | outcome [6] | Potency [7] | Potency [8] | outcome [9]

CO[Si](CCCOCC1CO1)(OC)OC (centres undefined)
inactive: Potency [1] | outcome [2] | outcome [3] | outcome [4] | outcome [5] | outcome [6] | Potency [7] | Potency [8] | outcome [9]

Cn1cc(S(C)=O)c(=O)c2ccc(F)cc21 (centres undefined)
inactive: Potency [1] | outcome [2] | outcome [3] | outcome [4] | outcome [5] | outcome [6] | Potency [7] | Potency [8] | outcome [9]

N[C@H]1CN(c2c(F)cc3c(=O)c(C(=O)O)cn(C4C[C@H]4F)c3c2Cl)CC12CC2 (some centres undefined)
inactive: Potency [1] | Potency [10] | outcome [2] | outcome [3] | outcome [4] | outcome [5] | outcome [6] | Potency [7] | Potency [8] | outcome [9]

COc1cc(C(=O)N2CCCCCCC2)cc(OC)c1OC
inactive: Potency [1] | Potency [10] | outcome [2] | outcome [3] | outcome [4] | outcome [5] | outcome [6] | Potency [7] | Potency [8] | outcome [9]

N=C(N)c1ccccc1
inactive: Potency [1] | outcome [2] | outcome [3] | outcome [4] | outcome [5] | outcome [6] | Potency [7] | Potency [8] | outcome [9]

CC(=O)Nc1c(I)cc(I)c(C(=O)O)c1I
inactive: Potency [1] | outcome [2] | outcome [3] | outcome [4] | outcome [5] | outcome [6] | Potency [7] | Potency [8] | outcome [9]

CCc1nccnc1CC
inactive: Potency [1] | Potency [10] | outcome [2] | outcome [3] | outcome [4] | outcome [5] | activity, negative = cytotoxicity [6] -7.52% [at 19 µM] | Potency [7] | viability change, negative = cytotoxic [8] -1.96% [at 15.8 µM] | outcome [9]

O=S(O)CO
inactive: Potency [1] | Potency [10] | outcome [2] | outcome [3] | outcome [4] | outcome [5] | outcome [6] | Potency [7] | Potency [8] | outcome [9]

CC(C)CNCC(C)C
inactive: Potency [1] | Potency [10] | outcome [2] | outcome [3] | outcome [4] | outcome [5] | outcome [6] | Potency [7] | Potency [8] | outcome [9]

FC(F)OC(Cl)C(F)(F)F (centres undefined)
inactive: Potency [1] | Potency [10] | outcome [2] | outcome [3] | outcome [4] | outcome [5] | outcome [6] | Potency [7] | Potency [8] | outcome [9]

CC1(C)CO[C@@H](CC(=O)O)CN1
inactive: Potency [1] | Potency [10] | outcome [2] | outcome [3] | outcome [4] | outcome [5] | outcome [6] | Potency [7] | Potency [8] | outcome [9]

CC(C)(O)C#CC(C)(C)O
inactive: Potency [1] | Potency [10] | outcome [2] | outcome [3] | outcome [4] | outcome [5] | outcome [6] | Potency [7] | Potency [8] | outcome [9]

O=C1CCCCCCCCCCCN1
inactive: Potency [1] | Potency [10] | outcome [2] | outcome [3] | outcome [4] | outcome [5] | outcome [6] | Potency [7] | Potency [8] | outcome [9]

CCC(C)C1CCCCC1=O (centres undefined)
inactive: Potency [1] | Potency [10] | outcome [2] | outcome [3] | outcome [4] | outcome [5] | outcome [6] | Potency [7] | Potency [8] | outcome [9]

O=C(CCCN1CCN(c2ccccn2)CC1)c1ccc(F)cc1
inactive: Potency [1] | Potency [10] | outcome [2] | outcome [3] | outcome [4] | outcome [5] | outcome [6] | Potency [7] | Potency [8] | outcome [9]

CC(C)=CCCC(C)CC(=O)O (centres undefined)
inactive: Potency [1] | Potency [10] | outcome [2] | outcome [3] | outcome [4] | outcome [5] | outcome [6] | Potency [7] | Potency [8] | outcome [9]

CCOC(=O)C(=O)OCC
inactive: Potency [1] | Potency [10] | outcome [2] | outcome [3] | outcome [4] | outcome [5] | outcome [6] | Potency [7] | Potency [8] | outcome [9]

C1OCOCO1
inactive: Potency [1] | Potency [10] | outcome [2] | outcome [3] | outcome [4] | outcome [5] | outcome [6] | Potency [7] | Potency [8] | outcome [9]

C=C[Si](OC(=C)C)(OC(=C)C)OC(=C)C
inactive: Potency [1] | Potency [10] | outcome [2] | outcome [3] | outcome [4] | outcome [5] | outcome [6] | Potency [7] | Potency [8] | outcome [9]

CCOC(=O)c1c(C)n(C)c2ccc(O)cc12
inactive: Potency [1] | Potency [10] | outcome [2] | outcome [3] | outcome [4] | outcome [5] | outcome [6] | Potency [7] | Potency [8] | outcome [9]

CN1CCCC1
inactive: Potency [1] | Potency [10] | outcome [2] | outcome [3] | outcome [4] | outcome [5] | outcome [6] | Potency [7] | Potency [8] | outcome [9]
